From ChEMBL document CHEMBL3988442, “University of Dundee, Small-Polar-MMV Screening Library” (2021)

biological target: T1, Proteasome subunit beta (Trypanosoma cruzi) (UniProt O96673); experiment: Trypanosoma cruzi proteasome chymotrypsin-like activity (TcProtChymo) assay.; assay type: functional; design: scale not given: in the data most compounds retested in dose-response had high values; details: 9.37 µM
T1 sequence (whole entry): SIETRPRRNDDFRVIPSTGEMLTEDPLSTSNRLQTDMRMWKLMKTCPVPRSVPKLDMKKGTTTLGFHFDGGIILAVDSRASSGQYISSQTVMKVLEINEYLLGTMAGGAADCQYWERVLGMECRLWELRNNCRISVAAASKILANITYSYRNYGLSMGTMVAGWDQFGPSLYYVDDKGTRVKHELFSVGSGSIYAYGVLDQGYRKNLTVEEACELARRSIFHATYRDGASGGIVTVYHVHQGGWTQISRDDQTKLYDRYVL

Row | SMILES | Percent Effect
1 | O=C(C1CC1)N1CCCC1C1CCN(Cc2ccccc2)CC1 (stereo unspecified) | 4.31%
2 | Cc1nc(C)n(CC2CN(c3ccc(C#N)cn3)CCO2)n1 (stereo unspecified) | 6.51%
3 | COc1cc(N2C[C@@H]3COC[C@]3(COCc3cccc(C)n3)C2)ncn1 | 17.7%
4 | COCCN1CCC2(CC1)CC(COC)N(c1ncccn1)C2 (stereo unspecified) | 7.99%
5 | O=C(CCOCc1ccccc1)N1CCCC1c1noc(C2CC2)n1 (stereo unspecified) | 5.22%
6 | CS(=O)(=O)NCC1CCCN(Cc2ccc(F)c3cccnc23)C1 (stereo unspecified) | 18.5%
7 | O=C(NC[C@]12COC[C@H]1CN(Cc1nccs1)C2)c1ccccc1 | 15.7%
8 | CCc1cnc(CNc2ccc(C(=O)N3CCCC(C)C3)cc2C)o1 (stereo unspecified) | 8.78%
9 | Cc1cc(C[C@@H]2COC[C@@H]2NC(=O)CN2CCCC2)on1 | -4.61%
10 | Fc1cccc(Oc2ccc(CNCC3CNc4ccnn4C3)cn2)c1 (stereo unspecified) | 8.28%
11 | Cn1cccc1C(=O)N1CCN(Cc2ccncc2)c2ncccc2C1 | 12.1%
12 | CC(=O)Nc1nc(C(=O)N2CCCC(n3ccnc3)C2)cs1 (stereo unspecified) | -6.34%
13 | CN(C)C1CCN(C(=O)NCc2ccc(Cn3cncn3)cc2)CC1 | 14.5%
14 | NC(=O)CN1CCCN(C(=O)c2ccn(-c3cccc(F)c3)n2)CC1 | 10.3%
15 | COCCCC1(CO)CCCN(CCS(C)(=O)=O)C1 (stereo unspecified) | 2.13%
16 | CC1CCCCN1c1nc2c(c(=O)[nH]1)CCN(Cc1cccnc1)C2 (stereo unspecified) | 9.36%
17 | Cc1cc(CC(=O)N(CC2CN(C)CCO2)c2nccs2)no1 (stereo unspecified) | 1.08%
18 | CC(C)NC(=O)N1CCN(S(=O)(=O)C2CC2)CC2(CC(=O)N(C)C2)C1 (stereo unspecified) | -2.79%
19 | CCCNC(=O)N1CCN(Cc2cc(C)no2)CC1 | 17.5%
20 | O=C(COCc1ccccc1Cl)N1CCCC(n2cccn2)C1 (stereo unspecified) | 20.4%
21 | O=C(CN1CCCCC1Cn1cccn1)NC1CCN(C2CC2)CC1 (stereo unspecified) | 13.3%
22 | COCC1CC2(CCN(C(=O)c3cc(C)oc3C)CC2)CN1C(C)C (stereo unspecified) | 9.21%
23 | CCCN(CC(=O)NC)C(=O)c1ccc(-c2ccsc2)nc1C | 17.9%
24 | COCCN1C[C@H]2CC[C@@]3(N=C(C)N(CC4CC4)C3=O)[C@H]2C1 | 8.71%
25 | CCO[C@@H]1CC[C@H]2[C@H]1OCCN2C(=O)C1CCOCC1 | 18.2%
26 | O=C(c1cccnc1-n1cccn1)N1CCN(CC2CC2)CC1 | 13.1%

species on record: Homo sapiens; experiment: To identify inhibition of the IFN signalling (Jak-Stat) pathway via expression of an eGFP reporter gene under the control of an IFN-stimulated response element (ISRE) containing MxA promoter.; assay type: functional; design: scale not given: direction of the effect not stated beside the values; details: 30 µM

Row | SMILES | Percent Effect
27 | CC(C(=O)Nc1ccc(N2CCCC2)nc1)n1ccnc1 (stereo unspecified) | 28.6%
28 | O=C1N(Cc2ccccc2F)CCCC12CCN(C1CCSCC1)C2 (stereo unspecified) | -10.4%
29 | Cn1cc(CN2CC3(CCN(C(=O)c4ccoc4)C3)C2)cn1 | 15.8%
30 | CCOC(=O)NC(CNC(=O)CCc1ccccn1)CC(C)C (stereo unspecified) | -1.48%
31 | Cc1ccc(C2CSCCN2C(=O)C2=CCCC2)o1 (stereo unspecified) | -24%
32 | Cc1nc(Nc2nccs2)cc(C2CCCN2C2CCOCC2)n1 (stereo unspecified) | 6.9%
33 | COCc1cn([C@@H]2c3ccccc3C3(CCNCC3)[C@H]2O)nn1 | 3.98%
34 | N#Cc1ccc(F)c(CN2CCCC2Cn2cnc3ccccc32)c1 (stereo unspecified) | 22.9%
35 | O=C(CCCc1ncc(-c2ccccc2)o1)N1CCN(CCO)CC1 | 6.15%
36 | CCn1cnnc1CNC(=O)N(C)Cc1ccc2c(c1)OCCO2 | 2.89%
37 | COCCNC(=O)C(C)n1cc(Br)cn1 (stereo unspecified) | 5.02%
38 | CCn1nc(CC(C)C)cc1C(=O)N1C[C@H](O)[C@@H](N2CCCCC2)C1 | -6.25%
39 | O=C(CN1CCC(c2ccnn2CCO)CC1)NCc1cccs1 | -10.7%
40 | CCOc1ccc(CC(=O)N2CCN(c3nccn3C)CC2)cc1 | 9.26%
41 | O=C(C1CC1)N1CCCC1C1CCN(Cc2ccccc2)CC1 (stereo unspecified) | -4.47%
42 | Cc1nc(C)n(CC2CN(c3ccc(C#N)cn3)CCO2)n1 (stereo unspecified) | -2.74%
43 | COc1cc(N2C[C@@H]3COC[C@]3(COCc3cccc(C)n3)C2)ncn1 | 27.6%
44 | COCCN1CCC2(CC1)CC(COC)N(c1ncccn1)C2 (stereo unspecified) | -6.06%
45 | O=C(CCOCc1ccccc1)N1CCCC1c1noc(C2CC2)n1 (stereo unspecified) | 4.41%
46 | CS(=O)(=O)NCC1CCCN(Cc2ccc(F)c3cccnc23)C1 (stereo unspecified) | 16.9%

Row | SMILES | Percent Effect
47 | O=C(NC[C@]12COC[C@H]1CN(Cc1nccs1)C2)c1ccccc1 | 4.15%
48 | CCc1cnc(CNc2ccc(C(=O)N3CCCC(C)C3)cc2C)o1 (stereo unspecified) | 25.1%
49 | Cc1cc(C[C@@H]2COC[C@@H]2NC(=O)CN2CCCC2)on1 | 18.8%
50 | Fc1cccc(Oc2ccc(CNCC3CNc4ccnn4C3)cn2)c1 (stereo unspecified) | 8.31%
51 | Cn1cccc1C(=O)N1CCN(Cc2ccncc2)c2ncccc2C1 | 13.8%
52 | CC(=O)Nc1nc(C(=O)N2CCCC(n3ccnc3)C2)cs1 (stereo unspecified) | -6.45%
53 | CN(C)C1CCN(C(=O)NCc2ccc(Cn3cncn3)cc2)CC1 | 6.43%
54 | NC(=O)CN1CCCN(C(=O)c2ccn(-c3cccc(F)c3)n2)CC1 | -17.8%
55 | COCCCC1(CO)CCCN(CCS(C)(=O)=O)C1 (stereo unspecified) | -0.331%
56 | CC1CCCCN1c1nc2c(c(=O)[nH]1)CCN(Cc1cccnc1)C2 (stereo unspecified) | 2.99%
57 | Cc1cc(CC(=O)N(CC2CN(C)CCO2)c2nccs2)no1 (stereo unspecified) | -15.8%
58 | CC(C)NC(=O)N1CCN(S(=O)(=O)C2CC2)CC2(CC(=O)N(C)C2)C1 (stereo unspecified) | 12.6%
59 | CCCNC(=O)N1CCN(Cc2cc(C)no2)CC1 | 2.72%
60 | O=C(COCc1ccccc1Cl)N1CCCC(n2cccn2)C1 (stereo unspecified) | 20.2%
61 | O=C(CN1CCCCC1Cn1cccn1)NC1CCN(C2CC2)CC1 (stereo unspecified) | 1.18%
62 | COCC1CC2(CCN(C(=O)c3cc(C)oc3C)CC2)CN1C(C)C (stereo unspecified) | 1.95%
63 | CCCN(CC(=O)NC)C(=O)c1ccc(-c2ccsc2)nc1C | 12.1%
64 | COCCN1C[C@H]2CC[C@@]3(N=C(C)N(CC4CC4)C3=O)[C@H]2C1 | 7.83%
65 | CCO[C@@H]1CC[C@H]2[C@H]1OCCN2C(=O)C1CCOCC1 | 2.97%
66 | O=C(c1cccnc1-n1cccn1)N1CCN(CC2CC2)CC1 | -3.39%
